# Calls of active or inactive are those of the source.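 How the source made its calls: active means visually confirmed hit in the image check and inhibition above 20%; inconclusive means visually confirmed hit but inhibition not above 20%; inactive means no visual hit in the image check.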 Where a SMILES comes first, the peptide text is derived from it. The star is where a group is joined. Boc = CC(C)(C)OC(=O)*
# Experiment: endothelial E-selectin expression blockers – imaging, HUVEC, immunofluorescence, MLSMR starter and 10KST1 sets, primary screen (AID 487);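 on inhibition: signal is fraction of cell area covered by stained E-selectin grains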;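 on nuclei count: 100% = median nuclei count of all wells on the same plate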
# Conditions: HUVEC TNFalpha-induced E-selectin immunofluorescence imaging, at 2 µM; inhibition: stronger effect = higher value; nuclei count: measured here: cell number, toxicity
Structure (SMILES),nuclei count [%],inhibition
Cc1nc2ccccc2c(=O)n1NC(=O)c1c(O)c2c(n(CC(C)C)c1=O)CCCC2,101,21.1% (inactive)
CCN(CC)C(=O)C1=C(C)NC(=O)NC1c1c(F)cccc1Cl (stereo not given),122,-73.9% (inactive)
COc1ccccc1OCc1ccc(C(=O)OCC2CCCO2)o1 (stereo not given),113,0.1% (inactive)
Cc1nc(CNS(=O)(=O)c2ccc3c(c2)OCCO3)cs1,110,12.1% (inactive)
c1ccc(CC2CCN(Cc3nc(-c4ccccc4)no3)CC2)cc1,124,-139% (inactive)
CC(C)(C)OC(=O)N1CCCC1C(=O)N1CCCC1C(=O)N1CCCC1C(=O)O (stereo not drawn) (Boc-Pro-Pro-Pro-OH; configuration not given here),102,-59.4% (inactive)
Cc1[nH]c(=O)[nH]c(=O)c1S(=O)(=O)N1CCN(c2cccc(Cl)c2)CC1,126,-160% (inactive)
Cc1csc(SCC(=O)NC(=O)NCc2ccccc2)n1,123,-30.3% (inactive)
O=C1CC(N2CCC(C(=O)N3CCCCC3)CC2)C(=O)N1 (stereo not given),148,-37.4% (inactive)
COc1ccc(S(=O)(=O)NC2CCCCC2)c(C)c1C,108,65.4% (inactive)
O=C(NCc1ccccn1)c1ccc2nc(-c3ccco3)c(-c3ccco3)nc2c1,103,-147% (inactive)
CN1CCCN(C(=O)c2cc(=O)[nH]c3ccccc23)c2nc3ccccc3nc21,117,-33% (inactive)
COc1cc2c(cc1OC)CN(C(=O)COc1ccc(C#N)cc1)CC2,90.3,4.1% (inactive)
Cc1noc(C)c1C(=O)OCC(=O)Nc1ccccc1C(=O)NC(C)c1ccccc1 (stereo not given),106,-72.6% (inactive)
CCc1c(C)nc(N2CCN(Cc3ccccc3)CC2)[nH]c1=O,106,-51.5% (inactive)
CCOc1ccc(CCNC(=O)CCc2nc(-c3ccc(OC)cc3)no2)cc1OCC,146,-64.9% (inactive)
O=C(O)CCCNS(=O)(=O)c1ccc(NCc2ccccc2)c(C(=O)O)c1,91.1,7% (inactive)
CN1CCN(C(=O)c2ccccc2N(Cc2ccccc2)S(C)(=O)=O)CC1,110,-6% (inactive)
Cc1nc(=S)n(-c2ccccc2)[nH]1,120,-31.2% (inactive)
Cc1ccc(S(=O)(=O)Cc2ccc(C(=O)NCCCN3CCN(C)CC3)o2)cc1,115,22.2% (inactive)

Structure (SMILES),nuclei count [%],inhibition
COc1cccc(-n2c(C)nc3c(cnn3-c3ccc(Cl)cc3)c2=O)c1,114,-14.1% (inactive)
CC1(C)CC(=O)C(C=NCCc2ccc(S(N)(=O)=O)cc2)=C(O)C1,102,-11.3% (inactive)
Cc1oc(-c2ccccc2)cc1C(N)=O,97.7,18.6% (inactive)
O=C(Nc1ccc(N2CCOCC2)c(F)c1)c1ccncc1,90,-30% (inactive)
COCn1c(COc2ccccc2)nc2ccccc21,123,29% (inactive)
COc1ccc(OC)c(C2=NOC(C(=O)NCCN3CCOCC3)C2)c1 (stereo not given),85.7,-20.4% (inactive)
Cc1cc(C(=O)Nc2cc(C)n(Cc3ccc(Cl)cc3)n2)no1,88.4,-39.5% (inactive)
Cc1cc(C(=O)CSCc2nnc3n(CCC(C)C)c(=O)c4ccccc4n23)c(C)n1C,88.8,-26.1% (inactive)
COc1ccc(-c2[nH]nc3c2C(c2ccccc2OC(=O)N2CCOCC2)C(C#N)=C(N)O3)cc1 (stereo not given),104,-15.6% (inactive)
COC(=O)c1ccccc1NC(=O)Nc1cc(C)cc(C)n1,140,10.8% (inactive)
CCOC(=O)C1CCCN(Cc2nc(N)nc(Nc3ccccc3)n2)C1 (stereo not given),106,-49.1% (inactive)
COCC(=O)Nc1sc2c(c1C(=O)OC)C(C(=O)OC)CC2 (stereo not given),105,9.9% (inactive)
Cc1ccnc(NC(=O)CCC(=O)N(CC(=O)NC2CCCCC2)c2cccc(C)c2C)c1,125,28.9% (inactive)
Cc1ccc(NC(=O)C2CCCN2C(=O)Oc2ccccc2)cc1 (stereo not given),79.2,26.5% (inactive)
c1ccc2[nH]c(CSc3nnc(-c4ccncc4)o3)nc2c1,90.8,-20.9% (inactive)
Cc1ccc(-c2c3c(=O)n(C)c(=O)n(C)c3cn2CCCN2CCOCC2)cc1,116,-32% (inactive)
CCOc1ccc(NC(=O)CN(C)S(=O)(=O)c2cccs2)cc1,113,-22.6% (inactive)
CCn1ncc(C2=NOC(C(=O)NCc3ccc(Cl)cc3)C2)c1C (stereo not given),102,-240% (inactive)
CCOC(=O)C1CCCN(C(=O)c2ccc(CS(=O)(=O)Cc3ccccc3C)o2)C1 (stereo not given),93.9,-57.8% (inactive)
CC(C)C(=O)Nc1nnc(CCc2nnc(NC(=O)C(C)C)s2)s1,114,-80.3% (inactive)
